Reference: PubChem BioAssay AID1159580 (chemical genetic matrix, 2015)
About 2,000 (36%) of roughly 5,500 compounds were called active. Roughly 18% stayed inconclusive and do not appear here. Rule as the data show it: active = normalized growth mostly below about 0.91 (no sharp cut-off); inconclusive = no clear call, values can overlap the other calls; inactive = mostly above about 0.92. The list shows a part of the results.

Assay: chemical genetic growth profiling, strain panel (AID 1159580);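 also: tested at 20 µM; growth read once vehicle control cultures reached saturation at 30 °C; 1 = growth at the plate median or of vehicle wells; lower values mean less growth of the strain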
Conditions: growth OD

Measured: normalized growth

CCOC(=O)[C@H](CCc1ccccc1)N[C@@H](C)C(=O)N1CCC[C@H]1C(=O)O
inactive: S. cerevisiae deletion strains, locus YJR075W, strain HOC1, stronger effect = lower value 1.01 | S. cerevisiae deletion strains, locus YKL009W, strain mrt4, stronger effect = lower value 1.04 | S. cerevisiae deletion strains, locus YKL068W, stronger effect = lower value 0.998 | S. cerevisiae deletion strains, locus YKL085W, strain MDH1 (second series), stronger effect = lower value 1 | S. cerevisiae deletion strains, locus YKL085W, strain MDH1, stronger effect = lower value 1 | S. cerevisiae deletion strains, locus YKL160W, strain elf1, stronger effect = lower value 0.988 | S. cerevisiae deletion strains, locus YKL190W, strain CNB1, stronger effect = lower value 0.998 | S. cerevisiae deletion strains, locus YKR001C, strain vps1, stronger effect = lower value 1.02 | S. cerevisiae deletion strains, locus YKR026C, strain gcn3, stronger effect = lower value 1 | S. cerevisiae deletion strains, locus YKR091W, strain srl3, stronger effect = lower value 0.994 | S. cerevisiae deletion strains, locus YLL001W, strain dnm1, stronger effect = lower value 0.981 | S. cerevisiae deletion strains, locus YLL026W, stronger effect = lower value 0.989 | S. cerevisiae deletion strains, locus YLL041C, strain sdh2, stronger effect = lower value 1.01 | S. cerevisiae deletion strains, locus YLR027C, strain aat2, stronger effect = lower value 0.985 | S. cerevisiae deletion strains, locus YLR039C, strain RIC1, stronger effect = lower value 1 | S. cerevisiae deletion strains, locus YLR058C, strain SHM2, stronger effect = lower value 1.01 | S. cerevisiae deletion strains, locus YLR102C, strain apc9, stronger effect = lower value 1.02 | S. cerevisiae deletion strains, locus YLR113W, strain HOG1, stronger effect = lower value 1.05 | S. cerevisiae deletion strains, locus YLR221C, strain rsa3, stronger effect = lower value 0.975 | S. cerevisiae deletion strains, locus YLR258W, strain gsy2, stronger effect = lower value 0.992 | S. cerevisiae deletion strains, locus YLR262C, strain YPT6 (second series), stronger effect = lower value 0.998 | S. cerevisiae deletion strains, locus YLR262C, strain YPT6, stronger effect = lower value 1.03 | S. cerevisiae deletion strains, locus YLR268W, strain sec22, stronger effect = lower value 1.01 | S. cerevisiae deletion strains, locus YLR320W, strain mms22, stronger effect = lower value 0.984 | S. cerevisiae deletion strains, locus YLR330W, strain CHS5, stronger effect = lower value 1 | S. cerevisiae deletion strains, locus YLR342W, strain FKS1 (second series), stronger effect = lower value 1 | S. cerevisiae deletion strains, locus YLR342W, strain FKS1, stronger effect = lower value 0.994 | S. cerevisiae deletion strains, locus YLR357W, strain rsc2, stronger effect = lower value 0.938 | S. cerevisiae deletion strains, locus YLR370C, strain arc18, stronger effect = lower value 0.994 | S. cerevisiae deletion strains, locus YLR371W, strain rom2, stronger effect = lower value 1.02 | S. cerevisiae deletion strains, locus YLR384C, strain iki3, stronger effect = lower value 1 | S. cerevisiae deletion strains, locus YLR418C, strain cdc73, stronger effect = lower value 1.01 | S. cerevisiae deletion strains, locus YML016C, strain PPZ1, stronger effect = lower value 1.01 | S. cerevisiae deletion strains, locus YML032C, strain rad52, stronger effect = lower value 1.02 | S. cerevisiae deletion strains, locus YML120C, strain ndi1, stronger effect = lower value 1.03 | S. cerevisiae deletion strains, locus YML124C, strain tub3, stronger effect = lower value 1.01 | S. cerevisiae deletion strains, locus YMR058W, strain fet3, stronger effect = lower value 1.01 | S. cerevisiae deletion strains, locus YMR078C, strain ctf18, stronger effect = lower value 1.01 | S. cerevisiae deletion strains, locus YMR125W, strain sto1, stronger effect = lower value 0.991 | S. cerevisiae deletion strains, locus YMR129W, stronger effect = lower value 1.01 | S. cerevisiae deletion strains, locus YMR205C, strain PFK2, stronger effect = lower value 0.973 | S. cerevisiae deletion strains, locus YMR223W, strain ubp8, stronger effect = lower value 1.02 | S. cerevisiae deletion strains, locus YMR231W, strain pep5, stronger effect = lower value 0.988 | S. cerevisiae deletion strains, locus YMR263W, strain SAP30, stronger effect = lower value 1.01 | S. cerevisiae deletion strains, locus YMR307W, strain GAS1, stronger effect = lower value 1.02 | S. cerevisiae deletion strains, locus YNL067W, strain RPL9B, stronger effect = lower value 1.01 | S. cerevisiae deletion strains, locus YNL071W, strain lat1, stronger effect = lower value 1.01 | S. cerevisiae deletion strains, locus YNL128W, strain TEP1, stronger effect = lower value 1.02 | S. cerevisiae deletion strains, locus YNL183C, strain NPR1, stronger effect = lower value 0.973 | S. cerevisiae deletion strains, locus YNL209W, strain ssb2, stronger effect = lower value 0.986 | S. cerevisiae deletion strains, locus YNL233W, strain BNI4, stronger effect = lower value 1 | S. cerevisiae deletion strains, locus YNL248C, strain rpa49, stronger effect = lower value 1.03 | S. cerevisiae deletion strains, locus YNL250W, strain rad50, stronger effect = lower value 1.01 | S. cerevisiae deletion strains, locus YNL271C, strain bni1, stronger effect = lower value 1.02 | S. cerevisiae deletion strains, locus YNL298W, strain CLA4, stronger effect = lower value 1.04 | S. cerevisiae deletion strains, locus YNL307C, strain MCK1, stronger effect = lower value 1.04 | S. cerevisiae deletion strains, locus YNL322C, strain KRE1 (second series), stronger effect = lower value 0.963 | S. cerevisiae deletion strains, locus YNR049C, strain mso1, stronger effect = lower value 1 | S. cerevisiae deletion strains, locus YNR052C, strain pop2, stronger effect = lower value 1.01 | S. cerevisiae deletion strains, locus YOL006C, strain TOP1, stronger effect = lower value 1.04 | S. cerevisiae deletion strains, locus YOL012C, strain htz1 0.639 | S. cerevisiae deletion strains, locus YOL147C, strain pex11, stronger effect = lower value 1.01 | S. cerevisiae deletion strains, locus YOR001W, strain rrp6, stronger effect = lower value 1 | S. cerevisiae deletion strains, locus YOR061W, strain CKA2, stronger effect = lower value 1.01 | S. cerevisiae deletion strains, locus YOR069W, strain VPS5, stronger effect = lower value 0.992 | S. cerevisiae deletion strains, locus YOR070C, strain gyp1, stronger effect = lower value 0.963 | S. cerevisiae deletion strains, locus YOR080W, strain dia2, stronger effect = lower value 0.997 | S. cerevisiae deletion strains, locus YOR083W, strain WHI5, stronger effect = lower value 0.934 | S. cerevisiae deletion strains, locus YOR106W, strain vam3, stronger effect = lower value 0.977 | S. cerevisiae deletion strains, locus YOR136W, strain idh2, stronger effect = lower value 1.02 | S. cerevisiae deletion strains, locus YOR144C, strain elg1, stronger effect = lower value 1.01 | S. cerevisiae deletion strains, locus YOR184W, strain ser1, stronger effect = lower value 1.04 | S. cerevisiae deletion strains, locus YOR231W, strain MKK1, stronger effect = lower value 1.04 | S. cerevisiae deletion strains, locus YOR265W, strain rbl2, stronger effect = lower value 0.992 | S. cerevisiae deletion strains, locus YOR270C, strain vph1, stronger effect = lower value 0.999 | S. cerevisiae deletion strains, locus YOR290C, strain snf2, stronger effect = lower value 0.988 | S. cerevisiae deletion strains, locus YOR316C, strain cot1, stronger effect = lower value 1.02 | S. cerevisiae deletion strains, locus YPL051W, strain arl3, stronger effect = lower value 0.954 | S. cerevisiae deletion strains, locus YPL078C, strain atp4, stronger effect = lower value 0.993 | S. cerevisiae deletion strains, locus YPL106C, strain sse1, stronger effect = lower value 0.922 | S. cerevisiae deletion strains, locus YPL240C, strain hsp82, stronger effect = lower value 0.994 | S. cerevisiae deletion strains, locus YPL241C, strain CIN2, stronger effect = lower value 0.999 | S. cerevisiae deletion strains, locus YPL256C, strain CLN2, stronger effect = lower value 1.05 | S. cerevisiae deletion strains, locus YPR119W, strain clb2, stronger effect = lower value 1.02 | S. cerevisiae deletion strains, locus YPR141C, strain kar3, stronger effect = lower value 1.01 | S. cerevisiae deletion strains, locus YPR163C, strain tif3, stronger effect = lower value 1.02 | S. cerevisiae deletion strains, locus YPR167C, strain met16, stronger effect = lower value 1.02 | S. cerevisiae deletion strains, strain wtn01, stronger effect = lower value 1.01 | S. cerevisiae strains, strain wild type, stronger effect = lower value 1
